Source: PubChem BioAssay
Many of the other results were omitted from the sample, so hits are more common in it than they were.
GALK inhibitor: blocks human galactokinase activity; P51570; Purified GALK, Kinase-Glo residual ATP luminescence; Potency, µM (highest dose often 57.5 µM), most hits filed as inhibitors; 270,000 compounds, 0.007% hits
Target sequence (P51570 whole entry, looked up): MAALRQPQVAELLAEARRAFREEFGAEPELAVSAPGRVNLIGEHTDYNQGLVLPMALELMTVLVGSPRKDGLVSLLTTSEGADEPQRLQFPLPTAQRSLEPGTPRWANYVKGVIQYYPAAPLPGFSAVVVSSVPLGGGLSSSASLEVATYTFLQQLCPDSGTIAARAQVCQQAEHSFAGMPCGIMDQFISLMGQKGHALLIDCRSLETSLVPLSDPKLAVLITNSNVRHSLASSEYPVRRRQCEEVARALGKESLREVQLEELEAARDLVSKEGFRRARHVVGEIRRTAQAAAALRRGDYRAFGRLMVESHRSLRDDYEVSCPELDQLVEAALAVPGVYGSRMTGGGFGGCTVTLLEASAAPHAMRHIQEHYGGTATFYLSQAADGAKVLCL
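Kinase-Glo Plus luminescence measured ATP left after a 1 h room-temperature reaction. The reaction used 5 nM GALK, 100 uM galactose and 35 uM ATP at pH 8.0 (20 mM HEPES, 5 mM MgCl2, 60 mM NaCl, 1 mM DTT, 0.01% BSA).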
CXXC DNA block: blocks binding of human MLL CXXC domain to DNA; AID 2662; 290,000 compounds, 0.037% hits; MLL-CXXC / FITC-HOXA9 DNA fluorescence polarization; Potency, µM (top dose mostly 115 µM), most hits filed as inhibitors; active = well fitted inhibition curve with a large enough effect in the polarisation, with a control signal flat, not every such curve was filed as active; inconclusive = small, poorly fitted or top-dose-only effect, or effect the other way, or a change in a side signal; inactive = no such curve, though single readings can be large or run the other way; the % refers to the polarisation
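Fluorescence polarization: 7 uM MLL-CXXC (stock) preincubated 5 min with compounds, then 50 nM fluorescein-HOX-A9 DNA (stock) added; 30 min ambient. Buffer 50 mM Tris-HCl pH 7.5, 50 mM NaCl, 1 mM DTT, 0.05% BSA.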
Menin MLL FP TR: inhibitors of human menin-MLL interaction, mutant MLL peptide | Potency, µM (titrated, usually from 61.6 µM), usual class: inhibitors | 270,000 compounds, 0.23% hits | AID 1768 | O00255 | Menin + Texas Red MLL mutant peptide, fluorescence polarization; active = well fitted inhibition curve with a large enough effect in the polarisation, with a control signal flat, not every such curve was filed as active; inconclusive = small, poorly fitted or top-dose-only effect, or effect the other way, or a change in a side signal; inactive = no such curve, though single readings can be large or run the other way; the % refers to the polarisation
Menin MLL FP FL: inhibitors of human menin-MLL interaction, wild-type MLL peptide; AID 1766; Fluorescence polarization, fluorescein-MLL peptide displacement from menin; 290,000 tested, under 10 active; FP activity change, % at 61.4 µM; active = well fitted curve in the direction sought with a large enough effect in the polarisation, not every such curve was filed as active; inconclusive = small, poorly fitted or top-dose-only effect, or effect the other way, or a change in a side signal; inactive = no such curve, though single readings can be large or run the other way; the % refers to the polarisation
S-ASM inh: human S-ASM enzyme inhibition | P17405 | Potency, µM (doses to about 57.5 µM), most hits filed as inhibitors | placental ASM, HMU-PC fluorogenic substrate, 60 min | 340,000 compounds, 0.006% hits | AID 504937
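Human placenta-derived ASM preincubated with compound 10 min at room temperature, then reacted with 9 uM (final) fluorogenic HMU-PC substrate for 60 min at 37 C. Stop solution raises pH to 10; fluorescence read at Ex 386/Em 447 nm.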
MLL CXXC Fl: MLL CXXC-DNA interaction inhibition, fluorescein FP. shares compounds with CXXC DNA block. MLL CXXC-DNA binding, fluorescein FP. Potency, µM (top dose mostly 345 µM), hits mostly inhibitors. 200 compounds, 70% hits. AID 624160; also: nearly all actives have a fitted effect of over 80% in size
MLL CXXC FP-TR: disrupts human MLL CXXC domain binding to DNA, Texas Red; shares compounds with CXXC DNA block; MLL CXXC-DNA binding, Texas Red fluorescence polarization; Potency, µM (titrated, usually from 345 µM), usual class: inhibitors; 200 compounds, 40% hits; also: nearly all actives have a fitted effect of over 75% in size
MLL CXXC TRF: MLL CXXC-DNA interaction inhibition, HTRF readout. 210 compounds, 30% hits. MLL CXXC-DNA binding, HTRF, biochemical. AID 624162. shares compounds with CXXC DNA block. Potency, µM (titrated, usually from 172 µM), hits mostly inhibitors; also: nearly all actives have a fitted effect of over 80% in size
Numbers stand for hits; n = inactive; u = inconclusive; x = not tested or not shown; [ ] = dose if it differs, or a comment. Unless noted, calls follow the shape of the dose curve; as a rule, active = well fitted curve in the direction sought with a large enough effect; inconclusive = small, poorly fitted or top-dose-only effect, or another doubt; inactive = no such curve, though single readings can be large; an effect the other way counts as inactive or inconclusive.

SMILES	GALK inhibitor	CXXC DNA block	Menin MLL FP TR	Menin MLL FP FL	S-ASM inh	MLL CXXC Fl	MLL CXXC FP-TR	MLL CXXC TRF
O=C1c2c(O)ccc(O)c2C(=O)c2c(NCCNCCO)ccc(NCCNCCO)c21	x	u	u	u	n	6.8µM	12µM	7.3µM
OC1C2COC(O2)[C@H](O)C1O (stereo not given in full)	x	x	n	n	x	x	x	x
Cc1ccc(C(C2=C(O)CC(C)(C)CC2=O)C2C(=O)CC(C)(C)CC2=O)s1 (stereo not given)	n	u	n	n	n	x	x	x
COc1cccc(/C=C2\SC(=S)N(CCCC(=O)Nc3cc(C)on3)C2=O)c1	n	n	u	u	n	x	x	x
COCCCNC(=S)NNC(=O)c1cc(Cl)c(O)c(Cl)c1	n	u	x	n	n	x	x	n
C[C@]1(OC(=O)/C=C\c2ccccc2)C[C@@H](O)[C@@]2(O)C=CO[C@@H](O[C@H]3O[C@@H](CO)[C@@H](O)[C@@H](O)[C@@H]3O)[C@H]21	x	x	n	n	x	x	x	x
CC1(C)CC(=O)C(C(C2=C(O)CC(C)(C)CC2=O)c2ccc(Br)s2)C(=O)C1 (stereo not given)	n	u	n	n	n	40µM	n	15µM
COc1ccc2nc(C)cc(N/N=C/c3cccc(OC)c3O)c2c1	n	u	n	n	n	x	x	x
CC(C)c1nnc(NC(=O)c2cc3cc(Br)ccc3oc2=O)s1	n	u	x	n	n	n	n	n
COC(=O)C1=C(C)N(C)C(=O)NC1c1c(OC)ccc2ccccc12 (stereo not given)	n	n	n	n	n[11.5 µM]	x	x	x
